We go through 8 compounds from PubChem BioAssay (EPA / NIEHS).

Assay [1] can be described thus: APR_HepG2_CellCycleArrest_1hr: Apredica 1-hour HepG2 Assay for Cell Cycle Arrest (AID 2282666). The settings on record: high-content imaging, actives raise or lower the signal. The method in brief: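 HepG2 cells exposed for 1 h to 0.39–200 uM compound (0.5% DMSO). Fixed, Hoechst-stained nuclei imaged by ArrayScan; DNA content quantified by Cell Cycle analysis; bidirectional fit against DMSO.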

A short description of assay [2]: ACEA_ER_80hr: ACEA Biosciences xCELLigence Real-Time Cell Analysis on Estrogen Receptor Agonism for Proliferation (AID 2282667; active = hit-call score of the fitted dose curve at least 0.9, where 1 is the maximum). Conditions: T47D proliferation, impedance (xCELLigence), 80 h. The essentials:
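Estrogen-driven proliferation is captured as electrode impedance in T47D cells 80 h after compound addition. Test articles ran at 8 concentrations, 1:4 dilutions from 100 uM final, in two replicate plates.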

Assay [3] is described as follows: APR_HepG2_CellLoss_1hr: Apredica 1-hour HepG2 Assay for Cell Loss (AID 2282668).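 Also: curves fitted both ways against DMSO so gain or loss of cells counts.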 The settings on record: high-content imaging. The method in brief: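 HepG2 cells were treated for 1 h with compound at 0.39–200 uM, in duplicate, in 0.5% DMSO. After formaldehyde fixation, Hoechst 33342-stained nuclei were imaged on an ArrayScan to count cells. Data were fitted bidirectionally versus DMSO.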

Assay [4] in a line: APR_HepG2_MicrotubuleCSK_1hr: Apredica 1-hour HepG2 Assay for Microtubule CSK Stabilty (AID 2282669). The settings on record: HepG2 microtubule cytoskeleton imaging, actives raise or lower the signal. The essentials: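 HepG2 cells exposed 1 h to 0.39–200 uM compound (0.5% DMSO, duplicates), then formaldehyde-fixed, permeabilized and immunostained for alpha-tubulin with Hoechst nuclei. Imaged by ArrayScan high-content analysis; bidirectional fit versus DMSO.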

Assay [5] is described as follows: APR_HepG2_NuclearSize_1hr: Apredica 1-hour HepG2 Assay for Nuclear Size (AID 2282670). Conditions: high-content imaging, actives raise or lower the signal. The method in brief:
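HepG2 cells dosed 1 hr with 0.39–200 uM compound (0.5% DMSO), formaldehyde-fixed, Hoechst 33342-stained and imaged at 20x; nuclear diameter from nuclear stain, fitted bidirectionally against DMSO.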

A short description of assay [6]: APR_HepG2_p53Act_1hr: Apredica 1-hour HepG2 Assay for p53 Activation (AID 2282671). Conditions: high-content imaging, actives raise or lower the signal. The essentials:
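HepG2 cells treated 1 h with compound at 0.39–200 uM (10 concentrations, duplicate) in 0.5% DMSO. Formaldehyde-fixed, permeabilised cells immunostained for p53 with Hoechst 33342; high-content imaging, bidirectional fit versus DMSO.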

Assay [7] in a line: APR_HepG2_P-H2AX_1hr: Apredica 1-hour HepG2 Assay for H2AX Phosphorylation (AID 2282673). Conditions: high-content imaging, actives raise or lower the signal. The essentials: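 HepG2 dosed 1 hr at 0.39-200 uM (0.5% DMSO final), duplicate. Fixed in 3.7% formaldehyde, Triton permeabilized, immunostained for phospho-histone H2A.x (1:200) with Hoechst 33342; ArrayScan 20x imaging, bidirectional fit vs DMSO.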

A short description of assay [8]: APR_HepG2_MitoMass_1hr: Apredica 1-hour HepG2 Assay for Mitochondrial Mass (AID 2282674). Conditions: high-content imaging, actives raise or lower the signal. The essentials:
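HepG2 cells dosed 1 hr with 0.39-200 uM compound (0.5% DMSO), duplicate wells. Mitochondria stained with 250 nM MitoTracker Red CMXRos for 30 min before formaldehyde fixation, imaged at 20x by ArrayScan; bidirectional fit versus DMSO.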

A short description of assay [9]: APR_HepG2_CellCycleArrest_24hr: Apredica 24-hour HepG2 Assay for Cell Cycle Arrest (AID 2282905).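 Also: cell cycle arrest scored as ratio of 2N to 4N nuclear DNA content.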 The settings on record: imaging, actives raise or lower the signal. The method in brief: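 Compounds at 0.39–200 uM (0.5% DMSO) for 24 h, then fixed and Hoechst 33342 stained. Cell-cycle analysis of nuclear DNA content by high-content imaging, fitted bidirectionally versus DMSO.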

Assay [10] is described as follows: APR_HepG2_StressKinase_1hr: Apredica 1-hour HepG2 Assay for Stress Kinase (AID 2282906). Conditions: HepG2 stress kinase (phospho-c-Jun) imaging, actives raise or lower the signal. The essentials:
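HepG2 cells dosed 0.39-200 uM (0.5% DMSO) for 1 h, then formaldehyde-fixed. Stress kinase read by phospho-c-Jun immunofluorescence using high-content imaging; bidirectional fit vs DMSO.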

Assay [11] can be described thus: APR_HepG2_NuclearSize_24hr: Apredica 24-hour HepG2 Assay for Nuclear Size (AID 2282907). The settings on record: high-content imaging, actives raise or lower the signal. The method in brief: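 HepG2 cells exposed 24 h to compounds at 0.39–200 uM (0.5% DMSO), fixed, Hoechst 33342 stained and imaged at 20x; nuclear diameter measured by automated image analysis, fitted bidirectionally against DMSO controls.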

A short description of assay [12]: APR_HepG2_CellLoss_24hr: Apredica 24-hour HepG2 Assay for Cell Loss (AID 2282908).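 As to AC50: fit in both directions so a hit may be cell loss or gain.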 The settings on record: high-content imaging. The method in brief:
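HepG2 cells exposed 24 hr to 0.39–200 uM compound in duplicate at 0.5% v/v final DMSO. Cells fixed in 3.7% formaldehyde and Hoechst 33342-stained. Cell number came from nuclear imaging at 20x. Bidirectional fit versus DMSO.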

Assay [13] in a line: APR_HepG2_MicrotubuleCSK_24hr: Apredica 24-hour HepG2 Assay for Microtubule CSK Stabilty (AID 2282909). The settings on record: HepG2 microtubule cytoskeleton imaging, actives raise or lower the signal. The method in brief: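 HepG2 cells were treated 24 hr with compound at 0.39–200 uM in duplicate (0.5% DMSO final), then fixed and permeabilized. Alpha-tubulin immunofluorescence was imaged by high-content microscopy, with bidirectional fitting against DMSO and taxol as positive control.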

Assay [14] is described as follows: APR_HepG2_MitoticArrest_24hr: Apredica 24-hour HepG2 Assay for Mitotic Arrest (AID 2282910). The settings on record: high-content imaging, actives raise or lower the signal. The method in brief: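 HepG2 cells, 24 h exposure at 0.39-200 uM (10 concentrations, duplicate, 0.5% DMSO). Fixed, stained for phospho-histone H3 with Hoechst; imaged by high-content microscopy, bidirectional fit versus DMSO.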

Assay [15] can be described thus: APR_HepG2_MitoMembPot_24hr: Apredica 24-hour HepG2 Assay for Mitochondrial Membrane Potential (AID 2282911). Conditions: imaging, actives raise or lower the signal. The essentials:
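Mitochondrial dye uptake (MitoTracker Red CMXRos, 250 nM, 30 min pre-fixation) in HepG2 after 24 hr compound exposure, 0.39–200 uM; ArrayScan images at 20x, activity fitted in both directions relative to DMSO.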

The nature of assay [16]: APR_HepG2_MitoMass_24hr: Apredica 24-hour HepG2 Assay for Mitochondrial Mass (AID 2282912). The settings on record: high-content imaging, actives raise or lower the signal. The essentials:
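HepG2 cells exposed 24 hr to 0.39–200 uM compound, 0.5% v/v DMSO, in duplicate. Stained before fixation with 250 nM MitoTracker Red CMXRos for 30 min, then imaged at 20x with Hoechst nuclei. Fitted in both directions against DMSO.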

Assay [17] can be described thus: APR_HepG2_p53Act_24hr: Apredica 24-hour HepG2 Assay for p53 Activation (AID 2282913).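 Also: p53 protein immunofluorescence averaged per cell in HepG2 with Hoechst nuclei.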 Conditions: high-content imaging, actives raise or lower the signal. The method in brief: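 Following 24 hr dosing of HepG2 at 0.39–200 uM, the cells undergo formaldehyde fixation, Triton permeabilization and multiplexed antibody labeling that includes p53 (Cy5). Signal from the imaging is referenced to DMSO solvent controls.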

The nature of assay [18]: APR_HepG2_MitoticArrest_1hr: Apredica 1-hour HepG2 Assay for Mitotic Arrest (AID 2282672). Conditions: high-content imaging, actives raise or lower the signal. The method in brief:
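HepG2 cells exposed 1 hr to compounds at 0.39–200 uM (0.5% v/v DMSO final), then fixed in 3.7% formaldehyde and immunostained for phospho-histone H3 with Hoechst 33342. Mitotic arrest scored by automated fluorescence imaging, fitted bidirectionally versus DMSO.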

A short description of assay [19]: APR_HepG2_CellCycleArrest_72hr: Apredica 72-hour HepG2 Assay for Cell Cycle Arrest (AID 2282914). Conditions: high-content imaging, actives raise or lower the signal. The essentials: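 Using multiplexed high-content imaging, HepG2 nuclei stained with Hoechst 33342 (2 ug/mL) were analysed for DNA content after fixation and permeabilization. Treatment lasted 72 hr across 0.39–200 uM in duplicate with final DMSO 0.5% v/v; DMSO served as negative control.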

A short description of assay [20]: APR_HepG2_MitoMembPot_1hr: Apredica 1-hour HepG2 Assay for Mitochondrial Membrane Potential (AID 2282675). The settings on record: imaging, actives raise or lower the signal. The essentials:
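HepG2 cells dosed 1 hour with 0.39–200 uM compound in duplicate, 0.5% DMSO final. MitoTracker Red CMXRos (250 nM, 30 min) loaded before formaldehyde fixation; fluorescence quantified by high-content imaging, bidirectional fitting versus DMSO.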

Inconclusive results are not listed. Activity calls are given as the source filed them. The calls were made as follows, unless noted: active = hit-call score of the fitted dose curve at least 0.9, where 1 is the maximum; inactive = score below 0.9.

With `CCCCC(O)(Cn1cncn1)c1ccc(Cl)cc1Cl` (configuration not stated), the compound was classed as inactive in [1], in [2], in assay [3], in [4], in [5] and in assay [6]. Further, the compound was classed as inactive in assay [7], in [8], in assay [9], in assay [10], in assay [11] and in assay [14]. Besides, the outcome in assay [15] and in [16] was inactive. Further, the half-maximal activity concentration (AC50) was 88 µM (active) in assay [12], 103 µM (active) in [13] and 105 µM (active) in assay [17].

On to `CCOc1cc(C(C)(C)C)ccc1C1COC(c2c(F)cccc2F)=N1` (configuration not stated), for which the outcome in assay [1], in assay [2], in assay [3], in assay [4], in [5] and in assay [7] was inactive. The result in assay [8], in [9], in assay [10], in [11], in assay [12] and in assay [13] was inactive. The result in assay [14] and in assay [16] was inactive. Moreover, in assay [15], the AC50 is 93.3 µM (active).

For `CCOC(=O)C(C)OC(=O)c1cc(Oc2ccc(C(F)(F)F)cc2Cl)ccc1[N+](=O)[O-]` (configuration not stated), the call in assay [1], in [2], in [3], in [4], in assay [6] and in assay [18] was inactive. For the same compound, the compound was called inactive in assay [7], in assay [8], in assay [9], in assay [10], in assay [11] and in [12]. The result in [13], in assay [14], in assay [15], in [16], in assay [17] and in [19] was inactive.

For `COCC(C)N(C(=O)CCl)c1c(C)csc1C` (configuration not stated), the call in [1], in assay [2], in [3], in [4], in assay [5] and in assay [6] was inactive. In addition, the result in [18], in assay [7], in assay [8], in assay [20], in [10] and in assay [11] was inactive. In addition, the result in [13], in assay [14], in [15] and in [16] was inactive. In addition, the results for the AC50 in assay [9], in assay [12] and in assay [17] were 109 µM (active), 115 µM (active) and 92.6 µM (active), respectively.

With `Cc1c(COC(=O)[C@@H]2[C@H](/C=C(\Cl)C(F)(F)F)C2(C)C)cccc1-c1ccccc1`, the compound was classed as inactive in assay [1], in assay [2], in assay [3], in assay [4], in [6] and in assay [7]. Moreover, the compound was called inactive in [8], in [9], in assay [10], in assay [11], in [12] and in [13]. For the same compound, the result in assay [14], in [15], in assay [16] and in assay [17] was inactive.

Regarding `CCOc1nc(C(Cl)(Cl)Cl)ns1`, the outcome in assay [1], in [2], in [3], in assay [4], in assay [5] and in [6] was inactive. Moreover, the outcome in [7], in assay [8], in [9], in assay [10], in assay [11] and in assay [12] was inactive. Also, the compound was classed as inactive in assay [13], in assay [14], in assay [15], in assay [16], in assay [17] and in assay [19].

For `CSC(=O)c1c(C(F)F)nc(C(F)(F)F)c(C(=O)SC)c1CC(C)C`, the compound was classed as inactive in assay [1], in assay [2], in assay [4], in assay [5], in assay [6] and in assay [18]. Besides, the call in assay [7], in assay [8], in [9], in assay [10], in assay [11] and in [12] was inactive. For the same compound, the compound was classed as inactive in [13], in assay [14], in assay [15], in [16] and in assay [17].

On to `CC1(C)CCC(=Cc2ccc(Cl)cc2)C1(O)Cn1cncn1` (configuration not stated), for which the compound was called inactive in [1], in assay [2], in assay [4], in assay [6], in assay [18] and in [7]. For the same compound, the compound was called inactive in [8], in assay [20], in assay [10], in assay [11], in assay [12] and in assay [13]. Also, the compound was classed as inactive in assay [14], in [15], in [16] and in assay [17]. For the same compound, the AC50 in [9] was 117 µM (active).

As usually defined, the AC50 is the midpoint of the concentration-response curve, whichever way the signal moves.
